# In PubChem BioAssay (NCATS):
# “And” between values parts separate entries of the source, which are not always exact repeats. Equal values may be shown once. Records with an inconclusive call do not appear. Values without a mark were called inactive. The source made the active and inactive calls. The call rests on the fitted dose curve; in most records, active means well fitted activation curve with a large enough effect; inconclusive means small, poorly fitted or top-dose-only effect; inactive means no such curve, though single readings can be large or run the other way.
# Target: Cellular tumor antigen p53 (Homo sapiens) (UniProt P04637)
# Sequence (P04637 whole entry, looked up): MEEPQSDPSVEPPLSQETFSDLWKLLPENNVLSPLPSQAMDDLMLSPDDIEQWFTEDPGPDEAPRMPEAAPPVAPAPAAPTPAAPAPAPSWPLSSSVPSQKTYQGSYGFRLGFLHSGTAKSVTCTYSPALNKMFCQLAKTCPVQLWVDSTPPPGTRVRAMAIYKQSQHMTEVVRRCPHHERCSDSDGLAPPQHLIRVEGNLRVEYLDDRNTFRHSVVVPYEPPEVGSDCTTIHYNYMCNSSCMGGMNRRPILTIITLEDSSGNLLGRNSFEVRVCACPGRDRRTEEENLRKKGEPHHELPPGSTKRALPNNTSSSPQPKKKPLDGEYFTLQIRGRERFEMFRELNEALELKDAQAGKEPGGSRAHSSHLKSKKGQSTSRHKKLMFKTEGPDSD
# Test: Primary qHTS for small molecule compounds that upregulate eGFP-tagged delta133p53alpha (in N-terminal) cells. (AID 2060322); further: nearly all actives have a fitted effect of over 75% in size;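 on activation: cells pre-induced with doxycycline then dosed without doxycycline; series mostly up to about 56 µM; 0% = DMSO vehicle and 100% = reference activator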
# Settings: NCI-H358 eGFP-delta133p53alpha fluorescence, 24 h; activation: hits give high values
# Source text: Assay Development and Screening Technology
# National Center for Advancing Translational Sciences (NCATS),
# National Institute of Health (NIH), Rockville, Maryland
# Cellular senescence (CS) is one of the hallmarks of aging and age-related diseases. Senescent cells are characterized by an irreversible growth arrest, an increase in senescence-associated beta-galactosidase (SA-beta-gal) activity and p16INK4a expression, an activation of the DNA damage response pathways, and the emergence of a senescence-associated secretory phenotype (SASP).
# Delta133p53alpha, a human/primate-specific p53 protein isoform, delays or inhibits the induction of CS and SASP in various types of human cells, including progeria-derived fibroblasts, primary normal astrocytes, and CD8+ T lymphocytes. Induction of delta133p53alpha with small molecule compounds may provide therapeutic opportunities for inhibition of senescence/SASP-associated pathologies in progeria syndromes, astrocyte-mediated neuroprotection in neurodegenerative diseases, and possibly prevention and treatment of a wider range of senescence- and aging-associated diseases.
# Here we report the development and validation of a cell-based quantitative high throughput screening (qHTS) assay in 1,536-well format. This qHTS assay uses the NCI-H358 cell line with doxycycline-inducible expression of enhanced green fluorescent protein (eGFP)-tagged delta133p53alpha, which allows efficient and highly quantitative measurement of the protein levels.
# PROTOCOL TABLE (as described by Inglese J, Shamu CE and Guy RK. 2007)
# SEQUENCE No. (e.g., 1, 2, 3, etc.); […] (e.g., Cells, Incubation, Reagent, etc.); VALUE; DESCRIPTION.
# 1; Cells; 4uL; 800 doxycycline treated cells / well in doxycycline-free media, 1536-well black, clear-bottom low base Aurora microplates.
# 2; Compounds; 23 nL; Kalypsis pin tool (Wako) equipped with 1536-well pin heads, 5-azacytidine positive control.
# 3; Incubation; 24 hr; 37C, 5% CO2; 95% relative humidity.
# 4; Aspiration; 1x; BioTek EL406 washer dispenser (Agilent).
# 5; Fixing; 3.5% paraformaldehyde, BioTek EL406 washer dispenser (Agilent).
# 6; Washing; 1x PBS; BioTek EL406 washer dispenser (Agilent).
# 7; Nuclei staining; 1:1000 dilution of Hoechst 33342 (Thermofisher), BioTek EL406 washer dispenser (Agilent).
# 8; Incubation; 20 min; in the dark at room temperature.
# 9; Washing; 2x, 1x PBS (ThermoFisher), BioTek EL406 washer dispenser (Agilent).
# 10; Reagent; 10 uL; 1x PBS per well, sealed with clear adhesive tape.
# NOTES (numbers refer to sequence numbers above).
# 1. NCI-H358 cells expressing eGFP-tagged delta133p53alpha were grown in T75 culture flasks and treated with doxycycline for 24h, at 10 ng/ml for eGFP-D133p53a cells (N-terminal cell) and 100 ng/ml for D133p53a-eGFP cells (C-terminal cells). Cells were trypsinized, counted using a Counted 3 Automated Cell Counter (Thermo Fisher), and diluted to a concentration of 200,000 cells/ml. A Multidrop Combi Reagent Dispenser (ThermoFisher) was used to dispense 800 cells/well in […] of doxycycline-free media, into 1536-well black/clear bottom low base plates (AuroraMicroplates).
# 2. After plating cells, 23 nl of compound library, DMSO vehicle control or positive control (5-azacytidine) were transferred by Pin Tool (Wako). The plate map layout was the same for each plate: (column 1) non-doxycycline treated cells + DMSO vehicle control; (column 2) doxycycline treated cells + DMSO vehicle control baseline; (column 3) doxycycline treated cells + positive control 57.5 uM final concentration 5-azacytidine; (column 4) doxycycline treated cells + serial dilution of 5-azacytidine, 16-point 1:2 titration spanning 1.8 nM to […] final concentration; (columns 5-48) doxycycline treated cells + titration of library compounds.
# 3. Cells were incubated at 37 °C, 5 % CO2, 95% RH with breathable metal lid for 24h.
# 4-10. […] After two washes, 10 ul of 1X PBS (Thermo Fisher) was dispensed to each well. Clear adhesive plate seals (VWR) were applied and plates stored at 4 °C.
# 11. […]
# Potency means the concentration at half of the fitted maximal effect.
Compound,activation,Potency
CCCN1C[C@H](CSC)C[C@@H]2c3cccc4[nH]cc(c34)C[C@H]21,7.67% and 9.97%,
C=C1C(=O)OC2/C=C(\CO)CC/C=C(\C=O)C(OC)C(OC(=O)C(C)CC)C12 (stereo not given),-6.11%,
CN1CCN(C2=Nc3ccccc3Nc3ccc(O)cc32)CC1,1.91%,
COC(=O)C(C)C1CCC2(C)C(=O)C=CC(C)(O)C2C1O (stereo not given),26%,
O=C(O)Cc1cc(I)c(Oc2ccc(O)c(I)c2)c(I)c1,2.39%,
C/C(=C\CC[C@@H](C)[C@H]1CC(O)[C@@]2(C)C3CC[C@H]4C(C)(C)[C@@H](OC5OCC(O)C(O)C5OC5OC(CO)C(O)C(O)C5O)CC[C@@]45C[C@@]35CC(O)[C@]12C)C(=O)O (stereo not given in full),-16.8%,
C/C=C(/C)C(=O)O[C@H]1[C@H](OC(=O)/C(C)=C\C)[C@@]23C(CC1(C)C)[C@]1(CCC4[C@@]5(C)CC[C@H](O[C@@H]6O[C@H](C(=O)O)[C@@H](O)[C@H](O[C@@H]7O[C@H](CO)[C@H](O)[C@H](O)[C@H]7O[C@@H]7O[C@@H](C)[C@H](O)[C@@H](O)[C@H]7O[C@@H]7OC[C@@H](O)[C@H](O)[C@H]7O)[C@H]6O[C@@H]6O[C@H](CO)[C@H](O)[C@H](O)[C@H]6O)C(C)(C)C5CC[C@@]4(C)[C@]1(C)C[C@H]2O)O[C@H]3O (stereo not given in full),-8.93%,
CC=CC1=C(C(=O)O)N2C(=O)[C@H](NC(=O)[C@H](N)c3ccc(O)cc3)[C@@H]2SC1,11.1%,
Cc1cc2sc(NC(=O)Cc3ccccc3)nc2cc1Cl,-6.25%,
Nc1ccn([C@@H]2O[C@H](CO)[C@@H](O)C2(F)F)c(=O)n1,-26.8% and -6.68%,
C[C@H]1O[C@@H](O[C@H]2CC[C@@]3(C)C(CC[C@]4(C)C3CC=C3C5CC(C)(C)CC[C@]5(C(=O)O)CC[C@]34C(=O)O)C2(C)C)[C@H](O)[C@@H](O)[C@@H]1O (stereo not given in full),-12.2%,
CC(O)C(O)[C@H]1CNc2nc(N)[nH]c(=O)c2N1 (stereo not given in full),-13.4%,
O=C(NCCc1c[nH]c2ccccc12)c1cccnc1,10.9%,
COc1ccc(/C=C/C(=O)O[C@@H]2[C@@H](O[C@@H]3O[C@H](CO)[C@@H](O)[C@H](O)[C@H]3O)[C@@H](O)[C@H](O[C@H]3C4C=CO[C@@H](O[C@@H]5O[C@H](CO)[C@@H](O)[C@H](O)[C@H]5O)C4[C@@]4(CO)O[C@@H]34)O[C@H]2C)cc1 (stereo not given in full),-9.92%,
CC(=O)OC1[C@H]2[C@@H](C[C@@H](C)[C@@H]3C=CC(=O)[C@@]13C)OC(=O)[C@@H]2C (stereo not given in full),,21.3 µM (active)
CCCNCCOc1ccc(NC(=O)c2c[nH]c3c2C(=O)CCC3)cc1F,-0.955%,
COC(=O)c1c(Cl)c(Cl)c(C(=O)OC)c(Cl)c1Cl,-11.7%,
O=C1CC2(CCCC2)CC(=O)N1,-7.34%,
CC(C)C1=CC2C(CC[C@]2(C)O)[C@](C)(O)CC1 (stereo not given in full),-6.25%,
Cc1cc(C(C)(C)C)cc(C)c1CC1=NCCN1,4.18% and 6.06% and -36%,

Compound,activation,Potency
C/C=C(\C)C(=O)OC[C@H]1O[C@@H](O[C@H]2[C@@H](O[C@H]3O[C@H](CO)[C@@H](O)[C@H](O)[C@H]3O[C@@H]3O[C@H](CO)[C@@H](O)[C@H](O)[C@H]3O)O[C@H](COC(=O)/C(C)=C/C)[C@@H](O)[C@@H]2O)[C@H](O)[C@@H](O)[C@@H]1O,-8.4%,
C[C@@H]1O[C@@H](O[C@H]2[C@H](OC(=O)[C@]34CCC(C)(C)C[C@H]3C3=CCC5[C@@]6(C)C[C@@H](O)[C@@H](O[C@@H]7O[C@H](CO)[C@@H](O)[C@H](O)[C@H]7O)[C@@](C)(CO)C6[C@H](O)C[C@@]5(C)[C@]3(C)CC4)OC[C@H](O)[C@@H]2O)[C@H](O)[C@H](O[C@@H]2OC[C@](O)(CO)[C@H]2O)[C@H]1O[C@@H]1OC[C@@H](O)[C@H](O[C@H]2O[C@H](C)[C@@H](O)[C@H](O)[C@@H]2O)[C@H]1O (stereo not given in full),6.25%,
CC1=C(CCC(C)O[C@@H]2O[C@H](CO)[C@@H](O)[C@H](O)[C@H]2O)C(C)(C)CC(O)C1 (stereo not given in full),-7.63%,
CN(C)CCCN1c2ccccc2Sc2ccc(C(F)(F)F)cc21,25.1% and 58.3%,
CC(C)c1ccc2oc3nc(N)c(C(=O)O)cc3c(=O)c2c1,16.6% and 7.34%,
O=[N+]([O-])c1cccc2cn[nH]c12,-32.7%,
CC(C(=O)O)c1cccc(C(=O)c2ccccc2)c1 (stereo not given),8.47% and 8.5% and -11%,
COc1cccc(C(=O)N2CCN(C(=O)COc3cccc(C)c3)CC2)c1OC,4.77%,
CC(C)=CCC1C(=O)N(c2ccccc2)N(c2ccccc2)C1=O,-15.3%,
C=C1C(=O)O[C@H]2C[C@@H](C)[C@@H]3CCC(=O)[C@@]3(C)C[C@H]12,,10.7 µM (active)
COC(=O)CC1(O)C(=O)Nc2ccccc21 (stereo not given),-1.79%,
C[C@@H]1[C@H](C)CC[C@]2(C(=O)O)CC[C@]3(C)C(=CC[C@@H]4[C@@]5(C)C[C@@H](O)[C@H](O)[C@@](C)(CO)[C@H]5CC[C@]43C)[C@@H]12,36.3%,
COc1cc(Nc2ncc(F)c(Nc3ccc4c(n3)NC(=O)C(C)(C)O4)n2)cc(OC)c1OC,7.29%,
C=C1CCC2C(C)(COC(C)=O)CCCC2(C)C1CCC(C)CC(=O)O (stereo not given),-12.2%,
CN(C)c1ccc(C(=C2C=CC(=[N+](C)C)C=C2)c2ccc(N(C)C)cc2)cc1,-20.9%,
Nc1ccc(N2C(=O)c3ccccc3C2=O)c(Cl)c1,-1.82%,
COC(=O)C1=COC(OC2OC(CO)C(O)C(O)C2O)C2C(C)C(OC(=O)/C=C/c3ccc(O)cc3)C(O)C12 (stereo not given),-8.93%,
COc1ccc(CCc2nc3cc(-c4c(C)noc4C)ccc3n2C[C@H](C)N2CCOCC2)cc1Cl,20.1%,
CC1C2=CC(=O)OC2(O)CC2C1C(O)CC1C(C)(CO)CCCC21C (stereo not given),-9.16%,
CCCCC1C(=O)N(c2ccccc2)N(c2ccccc2)C1=O,10% and 16.7%,
